NS1 inh = qHTS Assay for Inhibitors of Influenza NS1 Protein Function; AID 2326, 2010; Potency, µM (titrated, usually from 46.1 µM), for inactives: at the top dose activity, positive = more growth; 0.4% of 270,000 active; also: potency is read from the fitted curve at half-maximal effect; actives are rising curves; nearly all actives have a fitted effect of over 50% in size
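Growth recovery, yeast-based: influenza A NS1 expressed in S. cerevisiae causes slow growth, and suppressors are detected by OD600. The parent strain without NS1 is used as positive control.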
Pf growth 96h = Primary qHTS for delayed death inhibitors of the malarial parasite plastid, 96 hour incubation | P. falciparum luciferase reporter growth, 96 h | Potency, µM (highest dose often 28.7 µM), for the others: top-dose activity change, negative = inhibition, usual class: inhibitors | 6.9% of 320,000 active | AID 504834, 2011; active = well fitted inhibition curve with a large enough effect; inconclusive = small, poorly fitted or top-dose-only effect, or another doubt; inactive = no such curve, though single readings can be large or run the other way; also: potency is read from the fitted curve at half-maximal effect; % is scaled to controls: 0 for no effect and ±100 for the full control effect
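P. falciparum expressing integrated firefly luciferase, in erythrocytes at 2% hematocrit, 0.05% parasitemia, incubated with compounds 96 h at 37 C, 5% CO2. Growth inhibition read as loss of luminescence; two-generation exposure targets delayed-death apicoplast inhibitors.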
SARS PLpro yeast = qHTS of Yeast-based Assay for SARS-CoV PLP; S. cerevisiae expressing SARS-CoV PLpro, growth rescue; Potency, µM (titrated, usually from 32.9 µM), for inactives: at the top dose activity, positive = growth rescue, most hits filed as activators; 0.19% of 330,000 active; AID 485353, 2010; also: potency is read from the fitted curve at half-maximal effect; 0% is about no effect; nearly all actives have a fitted effect of over 55% in size
Pf growth 48h = Primary qHTS for delayed death inhibitors of the malarial parasite plastid, 48 hour incubation | P. falciparum luciferase growth in erythrocytes, 48 h | Potency, µM (top dose mostly 28.7 µM), for the others: top-dose activity change, negative = inhibition, hits mostly inhibitors | 5.9% of 310,000 active | AID 504832, 2011; active = well fitted inhibition curve with a large enough effect; inconclusive = small, poorly fitted or top-dose-only effect, or another doubt; inactive = no such curve, though single readings can be large or run the other way; also: potency is read from the fitted curve at half-maximal effect; % is scaled to controls: 0 for no effect and ±100 for the full control effect
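Erythrocytes infected with P. falciparum carrying an integrated firefly luciferase reporter (2% hematocrit, 0.1% parasitemia final) were exposed to compounds in RPMI 1640 with 0.5% Albumax at 37 C, 5% CO2. Growth inhibition was scored as reduced luminescence.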
CHX counter = Cycloheximide Counterscreen for Small Molecule Inhibitors of Shiga Toxin; cell reporter, cycloheximide protein synthesis inhibition counterscreen; max response, %; 12% of 300,000 active; in the data active = max response mostly above about 13%, no sharp cut-off; inactive = mostly below about 14%; also: read at 38.3 µM for the half of the compounds with a filed dose; 0% is about no effect
Shiga toxin inh = A qHTS for Small Molecule Inhibitors of Shiga Toxin | Vero cells, Shiga toxin protein synthesis inhibition reporter | AID 2315, 2010 | 9.2% of 290,000 active | inhibition, % at 38.7 µM; in the data active = inhibition mostly above about 28%, no sharp cut-off; inactive = mostly below about 43%; also: 0% is about no effect
The depositor's hits bear a star; ? = inconclusive; . = not tested or not shown; + = active, no number; [ ] = remark or other dose. The list is not random: actives were taken first. Their share in the collection is about 21%. Unless noted, calls follow the shape of the full dose curve.

SMILES | NS1 inh | Pf growth 96h | SARS PLpro yeast | Pf growth 48h | CHX counter | Shiga toxin inh
CCCn1c(CC)nc([N+](=O)[O-])c1Sc1ccc(C)cc1 | 1.3% | 10.4µM* | -4.9% | ? | 4.8 | -32.1
Cc1ccc(CNC(=O)CCSCCC(=O)NCc2ccc(C)cc2)cc1 | -3.3% | ? | 5.2% | . | -7.7 | -14.6
Cc1ccc(C(=O)N(CC#N)CC#N)cc1C | -2.6% | 36.8% | 0.5% | 36.3% | -0.3 | -14.4
Cc1ccc2oc(Nc3nc(C)c(C)c(C)n3)nc2c1 | 0.7% | 112.1% | 0.8% | 187.0% | 36.7* | 88.2*
CCN(CC)S(=O)(=O)c1ccc2oc(C(=O)NCCN3CCOCC3)c(C)c2c1 | 6.9% | -0.3% | 0.5% | -20.8% | -1.3 | -5.7
Cc1cccc(-c2sc(Nc3ccccc3)n[n+]2-c2ccc(F)cc2)c1 | -1.9% | ? | -2.9% | 15.5% | -1.5 | -1.6
CCN(CC)c1ccc(-c2nn3c(-c4ccccc4OC)nnc3s2)cc1 | -68.5% | 11.4%[5.75 µM] | -17.9% | 2.62µM* | -0.6 | 17.5
O=[N+]([O-])c1ccc(/C=N/NC2=NS(=O)(=O)c3ccccc32)cc1 | . | -7.2% | 0.1% | 31.8% | 2.2 | -6.8
CC1(C)Oc2ccc3ccc(=O)oc3c2/C(=C/NNC(N)=S)C1=O | 7.9% | 23.7% | 1.0% | 0.828µM* | -2.1 | -10.4
Cc1cc(C(=O)COC(=O)C23CC4CC(CC(O)(C4)C2)C3)c(C)n1C | . | . | -1.0% | . | . | .
CCOCCCNC(=O)C1CCN(c2cc(C)nc3c(-c4ccc(OC)c(OC)c4)c(C)nn23)CC1 | -5.5% | -4.0% | -0.3% | 4.15µM* | -1.1 | -10.6
Fc1cc(F)cc(Nc2nc(Cl)nc(NC3CCCC3)n2)c1 | . | ? | -0.1% | 0.7% | . | .
Fc1ccc(C2=NN(c3ccccc3)C(c3ccco3)C2)cc1 (centres undefined) | -7.4% | -26.6% | -2.1% | 39.5% | 11.8 | 25.0
COC(=O)CSc1nc(C)c(C)c(C)c1C(N)=O | -3.0% | ? | -0.4% | 17.5% | 7.1 | -13.2
CCC(C(=O)c1ccccc1)N(C(=O)c1ccccc1Cl)N1C(=O)C2C3C=CC(C3)C2C1=O (centres undefined) | -2.5% | 10.4µM* | -1.6% | ? | 1.0 | -17.3
CCCN(C(=O)COC(=O)CSc1ccc([N+](=O)[O-])cc1)C1CCS(=O)(=O)C1 (centres undefined) | . | 1.0% | 5.2% | 1.9% | . | .
CCCn1c(NC(=O)c2ccc(Br)cc2)nc2ccccc21 | 1.7% | 2.94µM* | -2.5% | . | 9.4 | -2.0
O=C(CCSc1ccccc1)Nc1nc2c(s1)CCCC2 | 0.1% | . | -6.2% | 48.0% | 31.5* | 162.3*
CCN(CC)C(=O)c1ccc(NC(=O)C2=C(C)OCCS2)cc1 | -2.4% | -1.2% | 0.9% | 29.6% | 9.1 | 17.6
Cc1ccc(OCc2ccc(C(=O)Nc3nc4ccccc4n3Cc3ccccc3)o2)c([N+](=O)[O-])c1 | 8.0% | . | 9.5% | ? | -4.3 | -7.2
Cc1nn(Cc2c(Cl)cccc2Cl)c(C)c1NC(=O)c1cc(C(C)C)on1 | -12.0% | 9.28µM* | 18.0% | . | -3.5 | -8.7
N#CCCC(CCC#N)C1=NCCc2ccccc21 | 0.0% | 28.4% | 1.5% | 11.0% | -0.5 | 12.4
Cc1cc(C)c(C)c(S(=O)(=O)N2CCN(C(=O)C3CSC4(C)CCC(=O)N34)CC2)c1C (centres undefined) | . | ? | 1.1% | 10.4µM* | . | .
O=Cc1c[nH]c2ccccc12 | . | . | . | . | 7.5 | -4.7
O=S(=O)(NCc1ccccc1)c1ccc(S(=O)(=O)N(Cc2ccccn2)C2CCCC2)cc1 | -2.9% | ? | 3.4% | 10.4µM* | -2.7 | -6.5
SMILES | NS1 inh | Pf growth 96h | SARS PLpro yeast | Pf growth 48h | CHX counter | Shiga toxin inh
COc1cc(C(=O)C(=O)c2ccc(O)c(OC)c2)ccc1O | -5.2% | 75.1% | -1.1% | 20.7% | + | 51.5*
CCOC(=O)C1CCCN(C(=O)c2cc3ccc(OC)cc3[nH]2)C1 (centres undefined) | -6.9% | 110.5% | -2.1% | 100.9% | 22.9* | 36.1
CCc1cc2c(=O)n(-c3ccc(Br)cc3)cnc2s1 | 2.6% | . | -4.4% | 142.9% | 16.3* | 72.7
CN(CC(=O)Nc1ncn[nH]1)S(=O)(=O)c1ccc(Br)cc1 | 2.1% | 3.5% | 5.3% | -11.5% | -0.9 | -31.9
O=S(=O)(c1ccc2nc(-c3ccccc3)[nH]c2c1)N1CCN(c2cccc(Cl)c2)CC1 | 10.6% | 8.4% | -2.0% | ? | -4.9 | -14.1
CNC(=S)N1N=C(c2ccc(C)cc2)CC1c1cc(OC)ccc1OC (centres undefined) | 11.5% | -29.3% | -1.1% | ? | -2.0 | -6.6
Cc1ccnc(-n2c(-c3ccccc3)nc3ccccc3c2=O)c1 | 7.9% | 1.5% | 0.6% | -1.8% | 3.1 | -11.7
Cn1c(=O)c2c(nc(CN3CCN(Cc4ccccc4)CC3)n2Cc2ccc(F)cc2)n(C)c1=O | -2.4% | ? | -1.4% | 7.38µM* | -1.9 | -14.2
O=C(N/N=C/c1cccc(OC(=O)c2ccco2)c1)c1ccc(F)cc1 | 12.2% | 72.2% | -10.3% | 167.9% | 63.7* | 25.8*
COc1ccc(NC(=O)C(C)N2C(=O)c3ccccc3C2=O)cc1S(=O)(=O)N1CCOCC1 (centres undefined) | . | -15.9% | 0.3% | ? | 1.8 | -4.3
c1ccc(Cn2ncc3ccccc32)cc1 | 9.6% | -0.8% | 4.0% | 4.2% | 7.6 | 18.2
O=C(CNc1ccccc1F)N/N=C/C1CC=CCC1 (centres undefined) | . | 21.7% | -1.2% | -11.3% | -0.6 | 8.9
O=C(Nc1cccnc1)c1cc2c(ccc3ccccc32)o1 | -6.0% | 170.5% | . | 6.4% | 57.2* | 40.4*
CCCCOc1ccc(-c2[nH]ncc2C=O)cc1 | . | ? | -4.8% | 175.5% | 37.2* | 116.7*
O=C(c1ccc(F)cc1)N1CCN(c2ccc([N+](=O)[O-])cc2-n2cccc2)CC1 | 7.3% | ? | -4.2% | ? | 1.5 | 18.4
COc1ccc(-c2ccccc2C2C3C=CCCC3(C)C(=O)N2Cc2ccccc2)cc1 (centres undefined) | . | . | . | . | 1.7 | -2.3
O=C(c1cccc([N+](=O)[O-])c1)N1CCOCC1 | 17.6% | ? | 19.3% | 2.4% | -2.0 | 1.0
O=C1C(Cc2ccccc2)Nc2ncnc(N3CCc4ccccc4C3)c2N1Cc1ccc(Br)cc1 (centres undefined) | . | 13.1µM* | -0.3% | 10.4µM* | . | .
Cc1ccc(OCc2ccc(C(=O)N3CCCC3)o2)c([N+](=O)[O-])c1 | -52.2% | 14.9% | -6.7% | 0.0% | 17.7 | 23.6
